Results filed as inconclusive are left out. Active and inactive are the calls of the source. Calls follow the shape of the dose curve; as a rule, active = well fitted curve in the direction sought with a large enough effect; inconclusive = small, poorly fitted or top-dose-only effect, or another doubt; inactive = no such curve, though single readings can be large; an effect the other way counts as inactive or inconclusive.
Columns and labels:
[1] = qHTS for Inhibitors of Plasmodium falciparum (DD2) proliferation (AID 504314);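 also: parasite DNA measured by SYBR Green fluorescence after red cell lysis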
How it was run: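 Infected RBCs, 0.3% parasitemia, 2.5% Hct; compound 72 h, 37C/5% CO2; lyse + SYBR Green I, RT overnight, dark; read ex485/em535; normalize to DMSO and artemisinin 0.29 uM.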

[2] = qHTS for Inhibitors of Plasmodium falciparum (GB4) proliferation (AID 504315); also: nearly all actives have a fitted effect of over 50% in size
How it was run: (§1)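 Erythrocytes infected with P. falciparum line (0.3% parasitemia, 2.5% hematocrit final) incubated with compounds 72 h at 37 °C, 5% CO2; SYBR Green lysis buffer added, fluorescence read next day. Normalized to 0.29 uM artemisinin and DMSO.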

[3] = qHTS for Inhibitors of Plasmodium falciparum (7G8) proliferation (AID 504316); also: series mostly up to about 6.7 µM; nearly all actives have a fitted effect of over 65% in size
How it was run: as §1

[4] = qHTS for Inhibitors of Plasmodium falciparum (HB3) proliferation (AID 504318); also: nearly all actives have a fitted effect of over 60% in size
How it was run: as §1

[5] = qHTS for Inhibitors of Plasmodium falciparum (CP250) proliferation (AID 504320)
How it was run: as §1

Measured: Potency

COC(=O)C1=C(C(=O)OC)[C@@H]2N(C)c3ccccc3[C@@]23C[C@@H](C(=O)OC)N(C(C)=O)C3=N1
inactive: [1] | [2] | [3] | [4] | [5]

Cc1ccccc1Nc1oc(-c2ccccc2)nc1-c1ccc(C(F)(F)F)cc1
inactive: [1] | [2] | [3] | [4] | [5]

COC(=O)C1=C(C(=O)OC)[C@@H]2N(C)c3ccc(OC)cc3[C@@]23C[C@@H](C(=O)OC)N=C3N1
inactive: [1] | [2] | [3] | [4] | [5]

CCCCC1=CC2=CC(=O)C(C)(OC(=O)CC)C(=O)C2=CN1Cc1ccco1 (stereo not given)
inactive: [1] | [2] | [3] | [4] | [5]

COC(=O)C1=C(C)N(Cc2ccccc2)C(=O)NC1c1ccco1 (stereo not given)
inactive: [1] | [2] | [3] | [4] | [5]

COC(=O)C1=C(C(=O)OC)[C@@H]2N(C)c3ccccc3[C@@]23C[C@@H](CO)N(C(=O)C2CCC2)C3=N1
inactive: [1] | [2] | [3] | [4] | [5]
